# Out of some 350,000 compounds screened, about 31,000 (8.9%) were called active. Not shown: some 15% with an inconclusive outcome. The sample holds actives, similar compounds and a random draw of the others, so the mix is not that of the screen. Values without a mark were called inactive. Calls follow the shape of the dose curve; as a rule, active = well fitted inhibition curve with a large enough effect; inconclusive = small, poorly fitted or top-dose-only effect; inactive = no such curve, though single readings can be large or run the other way.
# Target: Histone-lysine N-methyltransferase EHMT2 (Homo sapiens) (UniProt Q96KQ7)
# Sequence (Q96KQ7 913-1193 limits assumed): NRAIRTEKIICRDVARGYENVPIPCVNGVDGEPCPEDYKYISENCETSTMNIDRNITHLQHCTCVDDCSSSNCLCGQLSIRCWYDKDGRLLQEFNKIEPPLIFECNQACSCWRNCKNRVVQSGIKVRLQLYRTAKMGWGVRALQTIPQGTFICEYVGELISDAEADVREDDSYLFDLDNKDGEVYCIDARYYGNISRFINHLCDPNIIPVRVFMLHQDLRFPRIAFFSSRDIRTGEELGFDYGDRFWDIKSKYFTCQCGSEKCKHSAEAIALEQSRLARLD
# Test: qHTS Assay for Inhibitors of Histone Lysine Methyltransferase G9a; also: nearly all actives have a fitted effect of over 75% in size
# Conditions: G9a H3K9 monomethylation, AlphaScreen, 2 h; series mostly up to 59 µM; activity, negative = inhibition: at the top concentration
# Outline: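 Chemiluminescent proximity detection of H3K9 monomethylation, read after 10 min bead incubation in the dark. Reaction: 20 nM G9a, 500 nM biotin-H3K9 peptide, 20 uM SAM cofactor, 2 h, room temperature, following 15 min enzyme-compound preincubation.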
# % is scaled to controls: 0 for no effect and ±100 for the full control effect; potency is read from the fitted curve at half-maximal effect.
Compound,"activity, negative = inhibition",Potency
CCn1cc2nc(SCc3ccccc3Cl)n(CCc3ccccc3)c(=O)c2n1,-9.1%,
O=C(COC(=O)c1cc(S(=O)(=O)N2CCOCC2)ccc1Cl)NCCc1ccccc1,-2.95% [at 12.7 µM],
Cc1ccc(S(=O)(=O)CCC(=O)OCC(=O)NCCc2ccc(S(N)(=O)=O)cc2)cc1,1.87% [at 12.7 µM],
CCCCN=C1N/C(=C\c2ccco2)C(=O)N1c1ccccc1,,44.7 µM (active)
COC(=O)C1=C(C)N(c2ccc(Br)cc2)C(=O)/C1=C\c1ccco1,-24.3%,
Cc1cc(NS(=O)(=O)c2ccc(NC(=O)c3cccnc3)cc2)nc(C)n1,2.52% [at 102 µM],
Nc1ncc(S(=O)(=O)Nc2ccc(OC(F)(F)F)cc2)cn1,1.47%,
Nn1c(SCC(=O)NC(=O)NC2CCCC2)nnc1-c1ccccc1F,17.4% [at 102 µM],
Cc1ccsc1C(=O)OCC(=O)Nc1cccc(F)c1,19.6% [at 12.7 µM],
Cc1cc(C)c2nc(SCC(=O)N(C)C3CCS(=O)(=O)C3)cc(C)c2c1 (stereo not given),,44.7 µM (active)
CCOc1ccc2c(c1)c(=O)c(S(=O)(=O)c1ccc(C)cc1)cn2CC,6.41% [at 102 µM],
C=CCNc1nnc(SCC(=O)N2CCCCC2)c2ccccc12,,50.1 µM (active)
Cc1cc(C)n(CCNS(=O)(=O)c2ccc(Cl)cc2)n1,-7.54% [at 0.501 µM],
O=C(CC1N=C2c3ccccc3N=C(SCc3cccc(Cl)c3)N2C1=O)NCc1ccc2c(c1)OCO2 (stereo not given),2.58%,
COc1cc(NC(=O)CSC(=S)N2CCCC2)c(OC)cc1Cl,13.5% [at 2.33 µM],
CC(=O)Nc1cc(C(=O)O)ccc1S(=O)(=O)c1ccc(Cl)cc1,,50.1 µM (active)
Cc1ccc(-c2nc(CS(=O)CC(=O)NC3CCCC3)c(C)o2)cc1 (stereo not given),,70.8 µM (active)
O=C(COc1ccccc1Cl)Nc1ccc2nc(SCC(=O)N3CCCC3)sc2c1,-7.03%,
COCc1cc(=O)oc2cc(NS(=O)(=O)c3ccc(C)cc3)ccc12,-1.12% [at 102 µM],
CNC(=O)CSc1nnc(CCc2ccccc2)n1-c1ccccc1,-17.5%,

Compound,"activity, negative = inhibition",Potency
Cc1cc(=O)n2nc(N3CCCC(C(=O)NCc4cccc(Cl)c4)C3)sc2n1 (stereo not given),14.8% [at 102 µM],
CCOC(=O)c1sc(NC(=O)CSc2ncccn2)c(C#N)c1C,-13.3% [at 12.7 µM],
Cc1ccccc1NC(=O)Cn1c(=O)n(CCCCC(=O)NCc2ccccc2Cl)c(=O)c2ccccc21,-25.2%,
O=C(CCCCO)c1ccc(O)c(Cl)c1,1.29% [at 2.33 µM],
COC(=O)Cn1cc(C(=O)c2cccs2)c2ccccc21,10.8% [at 12.7 µM],
CCCC12CN3CC(C)(CN(C1)C3c1ccccc1Cl)C2=O (stereo not given),-38%,
CCOc1ccc(C(=O)c2cn(Cc3ccc(F)cc3)c3ccc(F)cc3c2=O)cc1,-38.3%,
COC(=O)c1ccc(COC(=O)CNC(=O)c2cccc(OC)c2)o1,9.25%,
COc1ccc([N+](=O)[O-])cc1NC(=O)C(C)OC(=O)C1c2ccccc2Oc2ccccc21 (stereo not given),19.7%,
COc1ccc(OCC(=O)N2CCOCC2)cc1,6.34% [at 12.7 µM],
CCCN(C(=O)Cn1cc(S(=O)(=O)N2CCN(c3ccccc3F)CC2)c2ccccc2c1=O)c1cccc(C)c1,-28.5%,
CC(C)Oc1ccc(S(=O)(=O)N2CCOCC2)cc1NC(=O)C1CSC2(C)CCC(=O)N12 (stereo not given),,44.7 µM (active)
COc1ccc(/C=C(\C#N)c2c[nH]c3ccccc23)cc1,,39.8 µM (active)
O=C(CN1CCSCC1)N/N=C/c1ccc(F)cc1,,8.91 µM (active)
CSc1ccc(Cl)c(C(=O)OCC(=O)N2CCNC2=O)c1,11.9% [at 12.7 µM],
COc1cc(OC)c(C(=O)Nc2ccccc2-c2ccccc2)cc1OC,-48.3% [at 102 µM],
COc1ccccc1NC(=O)C1=C(C)Nc2ncnn2C1c1sccc1C (stereo not given),-1.85%,
O=S(=O)(c1ccc(NC(=S)NN=C(C2CC2)C2CC2)cc1)N1CCOCC1,,1.78 µM (active)
O=C(Nc1ccc(N2CCCC2=O)cc1)c1cncc(Br)c1,-12.6% [at 102 µM],
Cc1cccc(N2CCN(C(=O)c3ccc(Nc4nc5ccccc5n5nnnc45)cc3)CC2)c1C,8.07%,

Compound,"activity, negative = inhibition",Potency
O=C(Nc1nnc(SCc2c(Cl)cccc2Cl)s1)C1CCCO1 (stereo not given),47.8% [at 12.7 µM],
CCc1ccc(N2C(=O)CN(S(=O)(=O)CC)CC2(C)C(=O)NC2CCCCC2)cc1 (stereo not given),4.02%,
CCOC(=O)N1CCN(C(=O)Cn2cnc3ccccc3c2=O)CC1,1.87% [at 12.7 µM],
O=C(CSc1nc2nccnc2c(=O)n1Cc1cccs1)Nc1ccccc1F,2.38% [at 102 µM],
CC(=O)NS(=O)(=O)c1ccc(NC(=S)NC(=O)C(C)(C)C)cc1,-14.5% [at 0.501 µM],
O=C(OCc1cc(=O)n2ccsc2n1)C1(c2ccc(Cl)cc2)CC1,2.61% [at 12.7 µM],
O=C1C=C(c2cccc(Cl)c2O)C[C@@H](c2ccc(F)cc2)C1,4.95% [at 0.501 µM],
CC1=CC(C)(C)Nc2ccc(OC(=O)CN3C(=O)C4CCCCC4C3=O)cc21 (stereo not given),2.3%,
CCc1ccccc1NC(=O)c1cnn(-c2ccc(F)cc2)c1C1CCNCC1,-1.86%,
c1ccc(C2=Nc3cccc4cccc(c34)N2)cc1,,8.91 µM (active)
Cn1c(SCC(=O)N/N=C/c2ccc(O)c(O)c2)nc2ccccc21,,17.8 µM (active)
COc1ccc(-c2noc(CSc3nc(C)cc(=O)[nH]3)n2)cc1OC,5.63%,
CC(C)=C1C2CCC1C1C(=O)N(NC(=O)c3ccco3)C(=O)C21 (stereo not given),6.86% [at 102 µM],
N#CC1(NC(=O)COC(=O)CSc2ccc(F)cc2)CCCCC1,0.383% [at 102 µM],
CC1(NC(=O)CCS(=O)(=O)c2ccc(Cl)cc2)CCS(=O)(=O)C1 (stereo not given),-5.47% [at 12.7 µM],
CCOC(=O)c1c(NC(=O)CSc2nnc(CNc3ccc(C)cc3C)o2)sc(C)c1C,3.71%,
O=c1c2ccccc2ccc2ccc(P(=O)(O)O)cc12,2.62% [at 0.501 µM],
O=C(CSc1nc2[nH]c(=O)[nH]c(=O)c2s1)Nc1cccc(F)c1,24.5% [at 12.7 µM],
COc1ccccc1NC(=O)CSc1nnc(C)n1CC1CCCO1 (stereo not given),-7.36%,
COC(=O)c1ccc(COC(=O)C2CCN(S(=O)(=O)c3c(Cl)cccc3Cl)CC2)o1,,35.5 µM (active)

# Reference: PubChem BioAssay AID504332 (National Center for Advancing Translational Sciences (NCATS), 2011)
